From PubChem BioAssay (Tox21) come the findings set out here.

Where “and” joins values, the source holds several entries; their conditions need not be identical. Equal entries are not always repeated. Results filed as inconclusive are left out. Where a call stands in place of a potency, no number is given. A structure can be active in one record and inactive in another. Calls of active or inactive are those of the source. Calls come from the whole dose curve; as a rule, active = well fitted activation curve with a large enough effect in the repeat runs; inconclusive = weak or mixed curves; inactive = no such curve, though single readings can be large or run the other way.
Potency is the fitted concentration of half-maximal effect.

Nuclear receptor subfamily 1 group I member 2 (Homo sapiens), sequence (O75469 whole entry, looked up): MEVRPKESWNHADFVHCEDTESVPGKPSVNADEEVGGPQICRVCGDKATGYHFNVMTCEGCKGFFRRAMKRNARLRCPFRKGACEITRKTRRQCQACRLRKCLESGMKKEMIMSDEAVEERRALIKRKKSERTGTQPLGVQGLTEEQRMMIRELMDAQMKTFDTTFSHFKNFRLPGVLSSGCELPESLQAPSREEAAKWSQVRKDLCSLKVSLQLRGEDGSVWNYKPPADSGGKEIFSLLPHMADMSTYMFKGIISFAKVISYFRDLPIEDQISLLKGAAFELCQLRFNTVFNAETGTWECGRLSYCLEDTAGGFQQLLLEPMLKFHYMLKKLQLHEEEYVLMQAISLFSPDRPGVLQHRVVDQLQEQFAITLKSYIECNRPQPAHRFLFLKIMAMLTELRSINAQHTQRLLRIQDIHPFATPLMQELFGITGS

The assay has as its target Nuclear receptor subfamily 1 group I member 2 (Homo sapiens) (UniProt O75469). Briefly: Human pregnane X receptor (PXR) small molecule agonists, qHTS assay (AID 1346982). Note: nearly all actives have a fitted effect of over 35% in size. The conditions noted are these: PXR-Luc HepG2, CYP3A4 luciferase reporter, 24 h; series mostly up to 92.4 µM. The source says: National Center for Advancing Translational Sciences [NCATS]
NIH Chemical Genomics Center [NCGC]
U.S. Environmental Protection Agency [EPA]
National Institutes of Environmental Health Sciences [NIEHS]
National Toxicology Program [NTP]
The human pregnane X receptor (hPXR) regulates the expression of several drug metabolizing enzymes and induction of these proteins is a major mechanism for developing drug resistance in cancer. One such key enzyme catalyzing the drug metabolism is cytochrome P450 3A4 (CYP3A4). Changes in CYP3A4 expression affect drug metabolism, thereby reducing the therapeutic efficacy and altering toxicological response to a drug and which finally causes adverse drug interaction. To screen Tox21 libraries for compounds that activate hPXR-mediated CYP3A4 gene expression, PXR-Luc HepG2 cells were used.
PXR-Luc HepG2 cells were dispensed at 2,000 per well in 5uL of assay medium containing 5% charcoal-stripped FBS into white solid bottom 1536-well plates (Corning Life Sciences, Corning, NY) using a Multidrop Combi (Thermo Scientific, Waltham, MA) dispenser. The assay plates were incubated at 37 C and 5% CO2 for 5hr, and then 23nL of compounds dissolved in DMSO and positive control were transferred using a Pintool station (Wako, San Diego, CA). The assay plates were incubated at 37C and 5% CO2 for 24hr. For luciferase read, 4uL of ONE-Glo reagent (Promega Corporation, Madison, WI) was added to each well of the assay plates using Flying Reagent Dispenser (FRD, Aurora Discovery, San Diego, CA) and incubated the assay plates at room temperature for 30min. The luminescence signal was quantified using a ViewLux plate reader (Perkin Elmer, Shelton, CT).
As to `CCCNC(C)C(=O)Nc1ccccc1C` (stereo not given), the Potency result is “inactive”.

As to `NC(Cc1ccc(Cl)cc1)C(=O)O` (stereo not given), the activation is -5.94% [at 0.349 µM] (inactive).

Regarding `CCC(C)(Oc1ccc(C2(c3ccc(OC(C)(CC)C(=O)O)cc3)CCCCC2)cc1)C(=O)O` (stereo not given), the Potency result is “inactive”.

Take `OCCOCCN1CCN(C(c2ccccc2)c2ccc(Cl)cc2)CC1` (stereo not given): the Potency was 8.52 µM (active) and inactive.

Turning to `Clc1ccc2c(c1)C(N1CCNCC1)=Nc1ccccc1O2`, the Potency result was “inactive”.

For `c1ccc2cc3c(ccc4ccccc43)cc2c1`, the Potency is 27.4 µM (active) and 10.9 µM (active).

On to `CC(=O)CC(C)=O`, for which the Potency entry was “inactive”.

As to `COc1ccc(Cc2cnc(N)nc2N)cc1OC`, the Potency result was “inactive”.

On to `OCC(CO)N[C@H]1C[C@](O)(CO)[C@@H](O)[C@H](O)[C@H]1O`, for which the Potency result is “inactive”.

For the compound `c1ccc2c(c1)-c1cccc3c1c-2cc1ccccc13`, the Potency was 29.9 µM (active) and 21.7 µM (active).

For `CC(C)(C)c1ccccc1`, the Potency entry is “inactive”.

As for `O=c1n(CC2CO2)c(=O)n(CC2CO2)c(=O)n1CC1CO1` (stereo not given), the Potency was 17.1 µM (active) and 13.7 µM (active).

For `CCCCCCCCCCCC[N+](C)(C)C`, the Potency is 24.3 µM (active) and 61.1 µM (active).

For `O=C(Oc1ccccc1)c1ccccc1O`, the Potency result was “inactive”.

Take `CC(=O)Nc1ccc(C(=O)CCl)cc1`: the Potency was 21.8 µM (active) and 24.3 µM (active).

With `Nc1nc2ccccc2[nH]1`, the Potency result is “inactive”.

For the compound `CCCCC/C=C/CC1CC(=O)OC1=O` (stereo not given), the Potency result was “inactive”.

Regarding `NC(=Nc1ccccc1)Nc1ccccc1`, the Potency is 3.86 µM (active) and 11.9 µM (active).

For the compound `BrC1CCC(Br)C(Br)CCC(Br)C(Br)CCC1Br` (stereo not given), the Potency is 54.3 µM (active) and 46.1 µM (active).

For `Nc1nc(=S)c2[nH]cnc2[nH]1`, the Potency result was “inactive”.

Regarding `Cc1cc(C2(c3cc(C)c(O)cc3C)OS(=O)(=O)c3ccccc32)c(C)cc1O`, the Potency is 61.1 µM (active) and inactive.

`CCCCCCC(O)CCCCCCCCCCC(=O)O` (stereo not given): the Potency result was “inactive”.

Regarding `Nc1ccc2cc3ccccc3cc2c1`, the Potency was 27.8 µM (active) and 21.7 µM (active).

As to `Cc1cc(Cc2cc(C)cc(C(C)(C)C)c2O)c(O)c(C(C)(C)C)c1`, the Potency was 24.5 µM (active) and 386 nM (active).

For `CCC[C@H](N[C@@H](C)C(=O)N1[C@H](C(=O)O)C[C@@H]2CCCC[C@@H]21)C(=O)OCC`, the Potency entry is “inactive”.

`CNC1(C)C2CCC(C2)C1(C)C` (stereo not given): the Potency result was “inactive”.

Take `CC(C)(C)c1cc(C(C)(C)C)c(O)c(C(C)(C)C)c1`: the Potency is 68.6 µM (active) and inactive.

With `O=C(O)CP(=O)(O)O`, the Potency entry was “inactive”.

Regarding `O=C1Nc2ccccc2C1(c1ccc(O)cc1)c1ccc(O)cc1`, the Potency was 61.1 µM (active) and inactive.

`C/C=C/c1ccc(OCC)c(O)c1`: the Potency result was “inactive”.

For the compound `CCN1CCCC1CNC(=O)c1cc(S(=O)(=O)CC)c(N)cc1OC` (stereo not given), the Potency result is “inactive”.

Regarding `COC(c1ccccc1)(c1ccccc1)[C@H](Oc1nc(C)cc(C)n1)C(=O)O`, the Potency result was “inactive”.

For `CC(=O)OCC1=C(C(=O)O)N2C(=O)[C@@H](NC(=O)Cc3cccs3)[C@H]2SC1`, the Potency result was “inactive”.

For the compound `[Cl][In]([Cl])[Cl]`, the Potency entry was “inactive”.

As for `CCC(=O)/C=C/C1C(C)=CCCC1(C)C` (stereo not given), the Potency is 34.5 µM (active).

For `C=C(C)C1CC=C(C)C(OC(C)=O)C1` (stereo not given), the Potency result is “inactive”.

Take `Nc1cc(S(=O)(=O)O)cc2cc(S(=O)(=O)O)cc(O)c12`: the Potency result was “inactive”.

With `Cc1cccc(O)c1C`, the Potency result was “inactive”.

Consider `CCCC(=O)c1ccccc1`, for which the Potency entry is “inactive”.

Take `CC(C)CCOCc1ccccc1`: the Potency entry was “inactive”.
